PubChem BioAssay (Tox21)
Records with an inconclusive call do not appear. Active and inactive are the calls of the source. Unless noted, calls come from the whole dose curve.

Tests used:
[1] = Nuclear factor erythroid 2-related factor 2/antioxidant responsive element (Nrf2/ARE) small molecule agonists: qHTS cell viability counter screen in human keratinocytes (AID 1919968; active = well fitted curve in the direction sought with a large enough effect in the repeat runs; an effect the other way counts as inactive or inconclusive; note: nearly all actives have a fitted effect of over 55% in size)
Method in brief: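 KeratinoSens cells (HaCaT keratinocytes stably carrying an ARE-luciferase reporter) were seeded at 1,500 cells/well and rested 5 h at 37 C/5% CO2. They were then exposed to compounds in DMSO for 23 h. Viability was read by CellTiter-Fluor fluorescence after 1 h.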

[2] = Nuclear factor erythroid 2-related factor 2/antioxidant responsive element (Nrf2/ARE) small molecule agonists: luciferase reporter gene qHTS assay in human keratinocytes (AID 1919969); note: nearly all actives have a fitted effect of over 35% in size
[3] = target: Gonadotropin-releasing hormone receptor (Homo sapiens) (UniProt P30968); assay: Human gonadotropin-releasing hormone receptor (GnRHR) small molecule agonists, calcium flux assay in GnRHR-HEK293 cells (AID 1920063); note: nearly all actives have a fitted effect of over 35% in size
Sequence of Gonadotropin-releasing hormone receptor (Homo sapiens) (P30968 whole entry, looked up): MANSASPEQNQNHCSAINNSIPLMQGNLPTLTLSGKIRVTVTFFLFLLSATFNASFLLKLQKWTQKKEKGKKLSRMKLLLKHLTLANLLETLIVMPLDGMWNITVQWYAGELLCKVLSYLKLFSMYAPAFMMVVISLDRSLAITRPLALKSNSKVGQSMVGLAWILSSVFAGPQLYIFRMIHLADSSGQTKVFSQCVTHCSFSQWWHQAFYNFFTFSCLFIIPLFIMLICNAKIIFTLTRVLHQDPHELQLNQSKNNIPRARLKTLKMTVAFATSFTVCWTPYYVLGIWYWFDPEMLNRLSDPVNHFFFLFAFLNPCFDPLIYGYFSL
Method in brief: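 HEK293 cells stably expressing human GnRHR were plated 18 h at 37 °C, loaded with calcium dye 1 h at 37 °C, then given compound in agonist mode; fluorescence (Ex/Em 480/540) read kinetically for 3 min at 1 s intervals.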

[4] = target: KiSS-1 receptor (Homo sapiens) (UniProt Q969F8); assay: Human kisspeptin (KISS1R) small molecule agonists, calcium flux assay in KISS1R-HEK293 cells (AID 1920064; active = well fitted curve in the direction sought with a large enough effect in the repeat runs; an effect the other way counts as inactive or inconclusive)
Sequence of KiSS-1 receptor (Homo sapiens) (Q969F8 whole entry, looked up): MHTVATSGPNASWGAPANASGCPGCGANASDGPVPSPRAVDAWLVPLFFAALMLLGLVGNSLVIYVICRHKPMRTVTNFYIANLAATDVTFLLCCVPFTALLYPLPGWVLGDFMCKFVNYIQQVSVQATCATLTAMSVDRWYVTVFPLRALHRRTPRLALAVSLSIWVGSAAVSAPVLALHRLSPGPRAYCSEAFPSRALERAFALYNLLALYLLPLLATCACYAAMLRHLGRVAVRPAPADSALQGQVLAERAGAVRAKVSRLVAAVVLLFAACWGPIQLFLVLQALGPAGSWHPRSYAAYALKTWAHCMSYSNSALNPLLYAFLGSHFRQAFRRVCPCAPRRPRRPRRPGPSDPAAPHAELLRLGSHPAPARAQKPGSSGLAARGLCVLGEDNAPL
Method in brief: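 HEK293 cells stably expressing human KISS1R were plated 18 h at 37 °C, loaded with calcium dye for 1 h at 37 °C, then given compound by pin tool. Fluorescence (Ex/Em 480/540) was read kinetically for 3 min.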

[5] = G protein-coupled receptor (GPCR) small molecule agonists, calcium flux assay: HEK293 wild type cell line counter screen (AID 1920065)
Method in brief: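 Cells were plated and cultured 18 h at 37 C/5% CO2, then loaded with calcium dye for 1 h at 37 C. Compounds in DMSO were pin-transferred in agonist mode, and fluorescence (Ex/Em 480/540) was read kinetically for 3 min at 1 s intervals.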

[6] = p53 small molecule agonists, cell-based qHTS assay with human liver microsomes: qHTS cell viability counter screen (AID 1963579); note: nearly all actives have a fitted effect of over 45% in size
Method in brief: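 p53RE-bla cells, 4,000/well, dosed 5 hours after plating, with human liver microsomes (0.5 mg/mL final) plus NADPH (0.5 mg/mL final), 16 hours at 37 C. Viability read as CellTiter-Glo luminescence after 30 min at room temperature.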

[7] = p53 small molecule agonists, cell-based qHTS assay with rat liver microsomes: qHTS cell viability counter screen (AID 1963580); note: nearly all actives have a fitted effect of over 45% in size
Method in brief: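 p53RE-bla HCT-116 cells (4,000/well) rested 5 h at 37 C, then given Tox21 compounds in DMSO with rat liver microsomes (0.5 mg/mL final) plus NADPH (0.5 mg/mL final) for 16 h at 37 C. Viability read by CellTiter-Glo luminescence after 30 min at room temperature.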

[8] = p53 small molecule agonists, cell-based qHTS assay: qHTS cell viability counter screen (AID 1963581); note: nearly all actives have a fitted effect of over 45% in size; note: potency is the fitted concentration of half-maximal effect
Method in brief: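 p53RE-bla HCT-116 cells were exposed to compounds for 16 h at 37 C; after the beta-lactamase FRET read in the same wells, CellTiter-Glo was added and luminescence (intracellular ATP) read after 30 min at room temperature.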

[9] = target: 5-hydroxytryptamine receptor 2A (Homo sapiens) (UniProt P28223); assay: 5-hydroxytryptamine receptor 2A (HTR2A) small molecule antagonists, cell-based qHTS assay (AID 1963586); note: nearly all actives have a fitted effect of over 45% in size
Sequence of 5-hydroxytryptamine receptor 2A (Homo sapiens) (P28223 whole entry, looked up): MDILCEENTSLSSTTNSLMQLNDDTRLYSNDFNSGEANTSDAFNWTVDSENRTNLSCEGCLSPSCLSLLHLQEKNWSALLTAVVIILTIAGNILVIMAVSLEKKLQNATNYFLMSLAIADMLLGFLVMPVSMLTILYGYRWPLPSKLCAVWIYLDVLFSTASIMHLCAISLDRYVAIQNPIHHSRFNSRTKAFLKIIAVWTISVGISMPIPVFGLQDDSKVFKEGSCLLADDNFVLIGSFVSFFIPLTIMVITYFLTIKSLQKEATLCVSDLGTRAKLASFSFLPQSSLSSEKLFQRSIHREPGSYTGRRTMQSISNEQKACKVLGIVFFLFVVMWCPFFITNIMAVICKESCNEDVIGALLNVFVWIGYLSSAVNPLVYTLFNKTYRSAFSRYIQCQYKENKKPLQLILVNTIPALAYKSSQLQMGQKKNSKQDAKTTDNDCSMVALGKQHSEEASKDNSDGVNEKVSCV
Method in brief: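 Antagonist-mode intracellular calcium assay: DOI (4 nM) added after 5 min compound pre-incubation at room temperature to dye-loaded HTR2A-CHO cells. Fluorescence followed for 3 min, sampled every second.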

[10] = target: Muscarinic acetylcholine receptor M1 (Homo sapiens) (UniProt P11229); assay: Cholinergic receptor muscarinic 1 (CHRM1) small molecule antagonists, cell-based qHTS assay (AID 1963588); note: nearly all actives have a fitted effect of over 40% in size
Sequence of Muscarinic acetylcholine receptor M1 (Homo sapiens) (P11229 whole entry, looked up): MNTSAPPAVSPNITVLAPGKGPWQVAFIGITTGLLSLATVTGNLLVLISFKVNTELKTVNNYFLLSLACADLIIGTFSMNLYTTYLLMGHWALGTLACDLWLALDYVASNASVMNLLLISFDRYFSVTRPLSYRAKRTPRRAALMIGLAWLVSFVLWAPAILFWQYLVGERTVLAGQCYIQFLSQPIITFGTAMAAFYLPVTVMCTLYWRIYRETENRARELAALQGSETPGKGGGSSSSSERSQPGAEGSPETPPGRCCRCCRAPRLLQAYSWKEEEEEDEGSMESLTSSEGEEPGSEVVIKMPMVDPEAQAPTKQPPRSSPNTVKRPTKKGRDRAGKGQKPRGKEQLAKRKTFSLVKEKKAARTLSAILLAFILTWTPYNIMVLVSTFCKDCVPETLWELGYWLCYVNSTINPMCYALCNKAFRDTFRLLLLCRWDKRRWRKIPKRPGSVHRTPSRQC
Method in brief: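 CHRM1-CHO calcium-flux assay, antagonist mode. Cells were seeded 18 h, dye-loaded 1 h at 37 C and given compound for 5 min at RT, then acetylcholine was added at 50nM. FDSS fluorescence was read 3 min; 15 concentrations, three runs.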

[11] = target: Muscarinic acetylcholine receptor M1 (Homo sapiens) (UniProt P11229); assay: Cholinergic receptor muscarinic 1 (CHRM1) small molecule agonists, cell-based qHTS assay (AID 1963589); note: nearly all actives have a fitted effect of over 35% in size
Method in brief: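 CHO cells stably expressing human CHRM1, seeded 18 h at 37 C/5% CO2, dye-loaded 1 h at 37 C, then given compound in agonist mode; intracellular calcium fluorescence read kinetically at 1 s intervals. Fifteen concentrations, three independent runs.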

[12] = target: Beta-2 adrenergic receptor (Homo sapiens) (UniProt P07550); assay: Adrenergic beta2 receptor (ADRB2) small molecule antagonists, cell-based qHTS assay (AID 1963592); note: series mostly up to about 92 µM; nearly all actives have a fitted effect of over 50% in size
Sequence of Beta-2 adrenergic receptor (Homo sapiens) (P07550 whole entry, looked up): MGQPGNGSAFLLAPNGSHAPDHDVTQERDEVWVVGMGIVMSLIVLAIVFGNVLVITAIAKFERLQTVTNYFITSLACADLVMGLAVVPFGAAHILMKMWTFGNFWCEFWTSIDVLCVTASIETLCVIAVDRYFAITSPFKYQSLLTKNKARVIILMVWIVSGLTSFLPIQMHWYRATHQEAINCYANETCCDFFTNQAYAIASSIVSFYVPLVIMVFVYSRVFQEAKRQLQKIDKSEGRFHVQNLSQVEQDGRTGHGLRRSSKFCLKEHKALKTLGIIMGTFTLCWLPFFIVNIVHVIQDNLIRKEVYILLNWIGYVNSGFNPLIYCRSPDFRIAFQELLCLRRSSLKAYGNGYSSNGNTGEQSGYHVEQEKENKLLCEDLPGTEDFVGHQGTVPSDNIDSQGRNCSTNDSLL
Method in brief: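 Cells (CHO, stable ADRB2 overexpression) incubated 18-20hr at 37C; compounds added from DMSO; agonist mix (1nM isoproterenol, 100uM IBMX, 25uM Ro-20-1724) added; 0.5hr RT; d2-cAMP and anti-cAMP-cryptate added; 1hr RT; 665/615 nm read.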

[13] = target: D(2) dopamine receptor (Homo sapiens) (UniProt P14416); assay: Dopamine D2 receptor (DRD2) small molecule agonists, cell-based qHTS assay (AID 1963594); note: nearly all actives have a fitted effect of over 35% in size
Sequence of D(2) dopamine receptor (Homo sapiens) (P14416 whole entry, looked up): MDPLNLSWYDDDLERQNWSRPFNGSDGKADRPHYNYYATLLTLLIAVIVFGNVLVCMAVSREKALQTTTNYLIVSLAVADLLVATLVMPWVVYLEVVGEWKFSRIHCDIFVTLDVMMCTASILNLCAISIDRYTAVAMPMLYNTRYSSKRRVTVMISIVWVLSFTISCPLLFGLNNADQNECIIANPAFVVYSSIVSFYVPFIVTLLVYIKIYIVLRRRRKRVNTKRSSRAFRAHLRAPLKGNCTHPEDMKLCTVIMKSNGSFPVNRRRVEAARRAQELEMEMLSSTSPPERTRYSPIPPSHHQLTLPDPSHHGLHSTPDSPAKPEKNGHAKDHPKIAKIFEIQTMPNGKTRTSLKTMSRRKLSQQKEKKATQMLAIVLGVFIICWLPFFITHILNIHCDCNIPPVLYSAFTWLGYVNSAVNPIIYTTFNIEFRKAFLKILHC
Method in brief: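 HEK293 cells stably expressing DRD2 were cultured 24 h at 37 C, then given Ro20-1724 (0.1 mM final) and compounds for 10 min at room temperature. NKH477 (200nM) was then added for 30 min. cAMP was read by HTRF.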

[14] = target: D(2) dopamine receptor (Homo sapiens) (UniProt P14416); assay: Dopamine D2 receptor (DRD2) small molecule antagonists, cell-based qHTS assay (AID 1963595; active = well fitted inhibition curve with a large enough effect in the signal ratio in the repeat runs, with a control signal flat; the % refers to the signal ratio)
Method in brief: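 Stable D2 receptor HEK293 line, 24 h after seeding. Compound preincubated 10 min, then quinpirole (12 nM) with forskolin analogue NKH477 (200 nM), 30 min, room temperature. Detection by time-resolved FRET of cAMP.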

[15] = cAMP Responsive Elements (CRE) small molecule agonists, cell-based qHTS assay (AID 1963590)
Method in brief: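 CRE-bla HEK 293T cells in DMEM with 10% dialyzed FBS, NEAA, pyruvate and 25 mM HEPES were plated 18 h at 37 C/5% CO2, then exposed to compounds in DMSO for 3 h before LiveBLAzer B/G FRET substrate addition.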

[16] = cAMP Responsive Elements (CRE) small molecule antagonists, cell-based qHTS assay (AID 1963591; active = well fitted inhibition curve with a large enough effect in the signal ratio in the repeat runs, not every such curve was filed as active; the % refers to the signal ratio)
Method in brief: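 CRE-bla HEK293T cells were plated 18 h at 37 °C/5% CO2, pinned with compound in DMSO, then stimulated with NKH477 at 0.25 uM final for 3 h. LiveBLAzer B/G FRET substrate was added and plates incubated 2 h at room temperature.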

[17] = target: Beta-2 adrenergic receptor (Homo sapiens) (UniProt P07550); assay: Adrenergic beta2 receptor (ADRB2) small molecule agonists, cell-based qHTS assay (AID 1963593);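 note: CHO cells stably overexpressing human ADRB2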
Method in brief: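 CHO cells stably over-expressing ADRB2 were plated overnight at 37C, then dosed with compounds plus a stimulation mix containing 100uM IBMX and 25uM Ro-20-1724 for 0.5hr at room temperature. cAMP was measured by HTRF competition, 1hr.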

[18] = target: 5-hydroxytryptamine receptor 2A (Homo sapiens) (UniProt P28223); assay: 5-hydroxytryptamine receptor 2A (HTR2A) small molecule agonists, cell-based qHTS assay (AID 1963587); note: nearly all actives have a fitted effect of over 30% in size
Method in brief: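 HTR2A-CHO cells, plated 18 h at 37 C/5% CO2, dye-loaded 1 h at 37 C; compounds in DMSO added by pin tool (agonist mode). Intracellular calcium flux read as kinetic fluorescence on FDSS over 2 min at 1 s intervals.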
% is set by controls: 0 for no effect and ±100 for the full control effect.

CCCCCCCCCCCCCOC(=O)CCSCCC(=O)OCCCCCCCCCCCCC
inactive: activity change, negative = cytotoxicity [1] -1.71% [at 19 µM] | activity, positive = activation [2] 4.84% [at 19 µM] | activity change [3] 1.53% [at 11.8 µM, active compounds read high] | activation [4] 1.75% [at 15.8 µM] | activation [5] -0.388% [at 11.8 µM] | activity change, negative = cytotoxicity [6] -3.75% [at 13.5 µM] | activity change, negative = cytotoxicity [7] -0.0386% [at 13.5 µM] | activity change, negative = cytotoxicity [8] -3.06% [at 13.5 µM] | activity, negative = inhibition [9] 1.85% [at 12.7 µM] | activity, negative = inhibition [10] 18% [at 12.6 µM] | activation [11] -0.105% [at 15.8 µM] | activity change, negative = inhibition [12] -0.103% [at 19 µM] | activation [13] 5.42% [at 19 µM] | activity change, negative = inhibition [14] -7.07% [at 18.9 µM]

Cc1c(Cl)cccc1Cl
inactive: Potency [1] | Potency [2] | Potency [3] | Potency [4] | Potency [5] | Potency [6] | Potency [7] | Potency [8] | Potency [9] | Potency [10] | Potency [11] | Potency [15] | Potency [12] | Potency [13] | Potency [14]

CC(CCc1ccc2c(c1)OCO2)NN (centres undefined)
inactive: Potency [1] | Potency [2] | Potency [3] | Potency [4] | Potency [5] | Potency [6] | Potency [7] | Potency [8] | Potency [9] | Potency [10] | Potency [11] | Potency [15] | Potency [16] | Potency [12] | Potency [17] | Potency [13] | Potency [14]

CO/N=C(/C(=O)N[C@@H]1C(=O)N2C(C(=O)O)=C(Cn3nnc(C)n3)CS[C@H]12)c1csc(N)n1
inactive: Potency [1] | Potency [2] | Potency [3] | Potency [4] | Potency [5] | Potency [6] | Potency [7] | Potency [8] | Potency [18] | Potency [10] | Potency [11] | Potency [15] | Potency [16] | Potency [12] | Potency [17] | Potency [13] | Potency [14]

CCCc1ccc(OC)cc1
inactive: Potency [1] | Potency [2] | Potency [3] | Potency [4] | Potency [5] | Potency [6] | Potency [7] | Potency [8] | Potency [18] | Potency [10] | Potency [11] | Potency [15] | Potency [16] | Potency [12] | Potency [17] | Potency [13] | Potency [14]

O=C1c2ccccc2C(=O)c2cc(S(=O)(=O)O)ccc21
inactive: Potency [1] | Potency [2] | Potency [3] | Potency [4] | Potency [5] | Potency [6] | Potency [7] | Potency [8] | Potency [9] | Potency [11] | Potency [15] | Potency [16] | Potency [12] | Potency [17] | Potency [13] | Potency [14]

O=C(Nc1ccccc1)OCC(CN1CCCCC1)OC(=O)Nc1ccccc1 (centres undefined)
inactive: Potency [1] | Potency [2] | Potency [3] | Potency [4] | Potency [5] | Potency [6] | Potency [7] | Potency [18] | Potency [10] | Potency [11] | Potency [15] | Potency [16] | Potency [12] | Potency [13] | Potency [14]
active: Potency [8] 12.6 µM

CN1C(CSCC(F)(F)F)Nc2cc(Cl)c(S(N)(=O)=O)cc2S1(=O)=O (centres undefined)
inactive: Potency [1] | Potency [2] | Potency [3] | Potency [4] | Potency [5] | Potency [6] | Potency [7] | Potency [8] | Potency [18] | Potency [10] | Potency [11] | Potency [15] | Potency [16] | Potency [12] | Potency [17] | Potency [13] | Potency [14]
